In PubChem BioAssay (NCI) one finds growth data, which are given here for 40 compounds.

Structures are written as SMILES. This is part of a sample that, as a whole, favours compounds with a hit. Of some 83,000 tested, about 20% had one in any assay.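 A percent growth of 40 corresponds to 60% growth inhibition; 0 means no net growth; -100 means all cells died. Active threshold: below 10.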 Activity calls are given as the source filed them.

The test system of this test is HCC-2998 colon. Description: NCI-60 one-dose screen, 48 h (100 = growth as untreated, 0 = no growth, -100 = all killed). As to conditions: 10 µM unless noted. How it is done: Growth inhibition of the HCC-2998 human tumor cell line is measured as a screen for anti-cancer activity. Cells are grown in 96 well plates and exposed to the test compound for 48 hours. Compounds are tested at a single concentration, which is 10^-5 M for most compounds. The reported endpoint is percent growth (GI% or GIPRCNT), where numbers from 0 - 100% represent growth inhibition, and numbers from -100% - 0 represent cell death. For example, a value of 40 represents 60% growth inhibition. A value of 0 means no net growth occurred over the course of the experiment. A value of -40 indicates 40% of cells at the beginning of the experiment died by the end of the experiment. A value of -100 means all cells are dead at the end of the experiment.
NCI-60 Human Tumor Cell Lines Screen was performed using the standard one-dose NCI protocol, which is described in more detail at https://dtp.cancer.gov/discovery_development/nci-60/default.htm.
Compounds with GIPRCNT values below 10 were considered active. Activity score was based on GIPRCNT using the following formula: […]
Score is 0 for GIPRCNT values of 100 or above, 50 for GIPRCNT values of 0, and 100 for GIPRCNT values of -100.
In the case of `Cc1ccc(-c2nc(C(Cl)Cl)nc3cc(-c4ccccc4)nn23)cc1`, the growth was -55.8% (active). Consider `OC1CCN(CCCOc2c3ccccc3nc3c2oc2ccc(Cl)cc23)CC1`, for which the growth was 21.9% (inactive). Regarding `N#Cc1c(-c2ccc(Cl)cc2)nc(SCc2ccc(F)cc2)nc1N1CCNCC1`, the growth was -31.8% (active). On to `C#C[C@]1(O)CC[C@H]2[C@@H]3CC=C4c5sc(Nc6ccc(Cl)cn6)nc5CC[C@]4(C)[C@H]3CC[C@@]21C`, for which the growth is 80% (inactive). `O=C(CSc1nccc(=O)[nH]1)Nc1ccc(-c2nc3ccccc3[nH]2)cc1`: the growth is 116% (inactive). In the case of `N#Cc1c(-c2ccc(F)cc2)nc2c(C#N)c(Nc3ccccc3)nn2c1N`, the growth is 109% (inactive). Take `Clc1ccc2oc3c(OCCCn4ccnc4)c4ccccc4nc3c2c1`: the growth was 72.1% (inactive). `COc1ccccc1/C=C/C=N/NC1=NC2C(S1)N(C)C(=O)N2C` (stereo not given): the growth was 68.3% (inactive). Take `O=C(N/N=C/c1ccc([N+](=O)[O-])o1)c1[nH]c2ccc(Br)cc2c1-c1ccccc1`: the growth is 2.07% (active). For `C/C(=N\NC(N)=O)c1c(O)sc(=O)[nH]c1=O`, the growth was 110% (inactive). As for `CNC(=O)c1cc(-c2ccc(NC(=O)Nc3ccc(N4CCOCC4)c(C(F)(F)F)c3)cc2)nc2cccnc12`, the growth is 79.9% (inactive). With `O=C(CN1C(=O)/C(=C/c2ccccc2)SC1=S)N1CCOCC1` the figure was 112% (inactive). For the compound `COc1ccc(-c2nc3ccc(-c4nnc(SCC(=O)Nc5ccc(C(C)=O)cc5)o4)cc3[nH]2)cc1`, the growth was 111% (inactive). Then `O=C(N/N=C/c1cccs1)c1[nH]c2ccc(Br)cc2c1-c1ccccc1`, with 24.1% (inactive); and `COc1cc(/C=C/C(=O)c2cc(OC)c(OC)c(OC)c2)ccc1OCc1ccccc1`, with 44.6% (inactive); and `CN(C)S(=O)(=O)c1oc(-c2ccccc2)nc1C#N`, with 108% (inactive). Consider `CC(O)C(NC(=O)C1CCCN1C(=O)CNC(=O)C1CC(=O)NCC(=O)NC(Cc2c[nH]c3ccccc23)C(=O)NC(Cc2ccc(O)cc2)C(=O)NCC(=O)NC(CO)C(=O)NC(CCC(N)=O)C(=O)NC(Cc2c[nH]c3ccccc23)C(=O)N1)C(=O)NCC(=O)NC(CCC(N)=O)C(=O)NC(CCCNC(=N)N)C(=O)NC(CC(=O)O)C(=O)O` (stereo not given), for which the growth was 120% (inactive).

In the case of `Clc1ccc2oc3c(NCCCn4ccnc4)c4ccccc4nc3c2c1`, the growth is 55.2% (inactive). With `NS(=O)(=O)c1cccc(Nc2nc(SCC(=O)c3ccc(Cl)cc3)nc3ccccc23)c1`, the growth was 112% (inactive). Regarding `O=c1[nH]c2ccc(Cl)cc2cc1CSc1ccccc1Nc1nccc(-c2ccc(Cl)cc2)n1`, the growth is 119% (inactive). For the compound `O=C1NC(=C(Cl)Cl)/C(=N/S(=O)(=O)N2CCCCC2CC2(C(F)(F)F)N=N2)N1` (stereo not given), the growth was 5.46% (active). Then `Cc1ccc(C(=O)Nc2cccc(C(F)(F)F)c2)cc1Nc1nc(-c2cnccn2)nc2c1cnn2C`, with 47.9% (inactive); and `Nc1c(C(=O)Nc2ccc(C(F)(F)F)cc2)sc2nc(-c3cnccn3)cc(-c3cccs3)c12`, with 108% (inactive). In the case of `N#Cc1nc(-c2ccccc2)oc1S(=O)(=O)N1CCN(CCc2ccccn2)CC1`, the growth was 114% (inactive). With `Clc1ccc2c(NCCCN3CCOCC3)c3oc4ccc(Cl)cc4c3nc2c1` the figure was 10% (inactive); with `O=C1/C(=C/C2=Cc3ccccc3OC2)SC(=S)N1c1ccc(F)cc1`, 107% (inactive). On to `O=C(O)CCCCCN1C(=O)/C(=C/c2ccc(O)c(O)c2)SC1=S`, for which the growth is 115% (inactive). Regarding `O=C(N/N=C/c1ccc[nH]1)c1[nH]c2ccc(Br)cc2c1-c1ccccc1`, the growth was 17.2% (inactive). Take `Fc1ccc(-c2cc3nc(C(Cl)Cl)nc(-c4ccc(Cl)cc4)n3n2)cc1`: the growth is -60.4% (active). Turning to `COc1cc(/C=C/C(=O)c2cc(OC)c(OC)c(OC)c2)ccc1Oc1nc(NCCO)nc(N2CCOCC2)n1`, the growth was -17.5% (active). Then `CCN1C(=S)N(c2ccccc2)C2NC(=O)N(/N=C/C=C/c3ccccc3OC)C21` (stereo not given), with 130% (inactive); and `COC(=O)c1ccc(NC(=S)N2CCc3ccc([N+](=O)[O-])cc3C2)cc1O`, with 110% (inactive); and `Cc1cc(C(NC(=O)CCCCCNc2cccc3c2C(=O)N(C2CCC(=O)NC2=O)C3=O)c2cccnc2)c(O)c2ncccc12` (stereo not given), with 2.27% (active). For the compound `COC(=O)C(Cc1ccccc1)NS(=O)(=O)/N=C1\NC(=O)NC1=C(Cl)Cl` (stereo not given), the growth is 113% (inactive). For the compound `CCOC(=O)c1csc(NC(=O)CSc2nc3sc4c(c3c(=O)n2-c2ccc(Cl)cc2)CCCC4)n1`, the growth is 121% (inactive). As to `[Cl][Ru].c1ccc(-c2cc(-c3ccccn3)nc(-c3ccccn3)c2)cc1.c1ccc(-c2ccnc3c2ccc2c(-c4ccccc4)ccnc23)cc1`, the growth is -72.9% (active). As for `Fc1ccc(-c2cc3nc(C(Cl)Cl)nc(-c4ccccc4)n3n2)cc1`, the growth was -47.1% (active). With `CCN1C(=S)N(CC)C2C1N=C(SC)N2/N=C/C=C/c1ccccc1[N+](=O)[O-]` (stereo not given) the figure was 112% (inactive); with `C#Cc1nc(C2=C(C)/C(=N/OCc3ccccc3)CC2)cs1`, 99.8% (inactive).

For `N#Cc1nc(-c2ccccc2)oc1N1CC[C@@H](CO)C1`, the growth is 110% (inactive).
